Results on 64 compounds are retold here after the antibiotic and cytotoxicity screens of Wong et al. (2023).

Among all 39,000 compounds or so, about 3,300 (8.5%) were called active. The sample holds actives, similar compounds and a random draw of the others, so the mix is not that of the screen.

The assay has as its system HepG2. The assay can be described thus: cytotoxicity call (relative viability < 0.9). The conditions noted are these: 10 µM.
On to `C[C@H](CO)N1C[C@H](C)[C@H](CN(C)Cc2ccc(C(=O)Nc3ccccc3N)cc2)Oc2ccc(NC(=O)Nc3ccc(F)cc3)cc2C1=O`, for which the cytotoxicity call is “inactive”.

On to `C[C@@H]1CN([C@H](C)CO)C(=O)c2cc(NC(=O)Nc3cccc4ccccc34)ccc2O[C@@H]1CN(C)Cc1ccc(-c2ccccc2)cc1`, for which the cytotoxicity call was “active”.

With `COc1ccc(S(=O)(=O)Nc2ccc3c(c2)C(=O)N([C@H](C)CO)C[C@H](C)[C@@H](CN(C)C(=O)Nc2c(C)noc2C)OCCCC[C@@H](C)O3)cc1`, the cytotoxicity call is “inactive”.

Consider `COc1ccc(S(=O)(=O)N(C)C[C@H]2Oc3c(cccc3N(C)C)C(=O)N([C@@H](C)CO)C[C@H]2C)cc1`, for which the cytotoxicity call was “inactive”.

In the case of `CCN1[C@@H]2O[C@@H]3O[C@H]4[C@H](O[C@H]3O[C@@H]2N(CC)S1(=O)=O)N(CC)S(=O)(=O)N4CC`, the cytotoxicity call was “inactive”.

As for `COc1ccc(S(=O)(=O)Nc2ccc3c(c2)CC(=O)N([C@@H](C)CO)C[C@H](C)[C@@H](CN(C)S(=O)(=O)c2ccccc2)O3)cc1`, the cytotoxicity call is “inactive”.

In the case of `COc1ccc(cc1)NC(=O)N1CC[C@]2(CC1)CN([C@@H](CO)c1[nH]c3cc(ccc3c12)OC)C(=O)CN1CCOCC1`, the cytotoxicity call was “inactive”.

As to `Cc1ccc(S(=O)(=O)Nc2ccc3c(c2)CC(=O)N([C@H](C)CO)C[C@H](C)[C@H](CN(C)S(=O)(=O)c2ccccc2)O3)cc1`, the cytotoxicity call was “inactive”.

Regarding `CN(C)CC(=O)N[C@H]1CC[C@@H](CCNC(=O)C2CCC2)O[C@H]1CO`, the cytotoxicity call is “inactive”.

As for `COc1ccc(NC(=O)N(C)C[C@H]2Oc3ccc(NC(=O)Nc4ccc(C(F)(F)F)cc4)cc3CC(=O)N([C@@H](C)CO)C[C@H]2C)cc1`, the cytotoxicity call is “active”.

As for `Clc1nccc2ccccc12`, the cytotoxicity call is “inactive”.

With `COc1ccc(NC(=O)Nc2ccc3c(c2)CC(=O)N([C@@H](C)CO)C[C@H](C)[C@@H](CN(C)C(=O)Nc2cccc4ccccc24)O3)cc1`, the cytotoxicity call was “inactive”.

Consider `CN1CCCN=C1C=Cc1cccc(O)c1.O=C(O)c1cc2ccccc2c(Cc2c(O)c(C(=O)O)cc3ccccc23)c1O`, for which the cytotoxicity call was “inactive”.

As for `O=C(C[C@@H]1CC[C@@H]2[C@H](COC[C@@H](O)CN2S(=O)(=O)c2ccccc2)O1)NCCN1CCCC1`, the cytotoxicity call is “inactive”.

Take `Cc1ccc(S(=O)(=O)Nc2ccc3c(c2)CC(=O)N([C@@H](C)CO)C[C@@H](C)[C@H](CN(C)Cc2ccc(C(F)(F)F)cc2)O3)cc1`: the cytotoxicity call was “inactive”.

For `C[C@@H]1CN([C@@H](C)CO[Si](C)(C)C(C)(C)C)C(=O)c2cc(NC(=O)Nc3ccccc3)ccc2O[C@@H](C)CCCCO[C@H]1CN(C)S(=O)(=O)c1ccc(F)cc1`, the cytotoxicity call is “active”.

For `CC(C)NC(=O)Nc1ccc2c(c1)CC(=O)N([C@H](C)CO)C[C@H](C)[C@H](CN(C)S(=O)(=O)c1cccs1)O2`, the cytotoxicity call was “inactive”.

Turning to `C[C@@H]1CN([C@H](C)CO)C(=O)c2cc(NS(=O)(=O)c3ccc(Cl)cc3)ccc2O[C@@H]1CN(C)Cc1ccc(-c2ccccc2)cc1`, the cytotoxicity call is “active”.

`c1ccc2nc(-c3cn[nH]c3)ccc2c1`: the cytotoxicity call is “inactive”.

As to `C[C@@H]1CN([C@@H](C)CO)C(=O)c2cccc(NC(=O)Nc3ccc(C(F)(F)F)cc3)c2O[C@@H]1CN(C)Cc1ccc(Cl)c(Cl)c1`, the cytotoxicity call was “active”.

Consider `C[C@@H]1CN([C@H](C)CO)C(=O)Cc2cc(NC(=O)Nc3cccc4ccccc34)ccc2O[C@H]1CN(C)S(=O)(=O)c1ccc(Cl)cc1`, for which the cytotoxicity call was “inactive”.

Take `CNC[C@@H]1OCCCC[C@@H](C)Oc2ccc(NC(=O)Nc3ccc(C(F)(F)F)cc3)cc2C(=O)N([C@H](C)CO)C[C@@H]1C`: the cytotoxicity call was “inactive”.

Take `O=C(C[C@H]1C[C@H]2c3cc(NC(=O)C4CCOCC4)ccc3O[C@H]2[C@@H](CO)O1)NCc1ccc2c(c1)OCO2`: the cytotoxicity call is “inactive”.

As for `C[C@@H]1CN([C@H](C)CO)C(=O)Cc2cc(NS(=O)(=O)c3ccc(Cl)cc3)ccc2O[C@@H]1CN(C)C(=O)Nc1ccc(C(F)(F)F)cc1`, the cytotoxicity call is “inactive”.

On to `NC(=O)[C@H]1C[C@@H]2C=C[C@H]1C2`, for which the cytotoxicity call was “inactive”.

As to `O=C(C[C@@H]1CC[C@H]2[C@@H](COC[C@@H](O)CN2S(=O)(=O)c2ccc(Cl)cc2)O1)N[C@H]1CCN(Cc2ccccc2)C1`, the cytotoxicity call is “inactive”.

Take `COc1ccc(S(=O)(=O)N(C)C[C@@H]2OCCCC[C@H](C)Oc3ccc(NC(=O)NC4CCCCC4)cc3C(=O)N([C@H](C)CO)C[C@H]2C)cc1`: the cytotoxicity call was “inactive”.

As to `COc1ccc(cc1)CN1C[C@]2(CN(C2)C(=O)Cc2ccncc2)c2c([nH]c3cc(ccc23)OC)[C@@H]1CO`, the cytotoxicity call was “inactive”.

Regarding `C[C@@H]1CCCCO[C@@H](CN(C)Cc2ccc(Cl)c(Cl)c2)[C@@H](C)CN([C@@H](C)CO)C(=O)c2cc(NS(=O)(=O)c3ccc(Cl)cc3)ccc2O1`, the cytotoxicity call was “active”.

Turning to `NCc1nc(-c2ccccc2)no1`, the cytotoxicity call is “inactive”.

Turning to `C[C@@H]1CN([C@@H](C)CO)C(=O)Cc2cc(NC(=O)C3CCCCC3)ccc2O[C@H]1CN(C)Cc1ccc(-c2ccccc2)cc1`, the cytotoxicity call is “inactive”.

Regarding `COc1ccc(S(=O)(=O)N(C)C[C@H]2Oc3c(NC(=O)c4cnccn4)cccc3C(=O)N([C@H](C)CO)C[C@H]2C)cc1`, the cytotoxicity call was “inactive”.

For the compound `Cc1noc(C)c1NC(=O)Nc1ccc2c(c1)CC(=O)N([C@H](C)CO)C[C@H](C)[C@@H](CN(C)C(=O)Nc1cccc3ccccc13)O2`, the cytotoxicity call was “inactive”.

In the case of `O[C@@H](Cc1ccccc1)[C@@H](/C=C/C1CC1)N(CC#Cc1ccccc1)Cc1ccccc1Br`, the cytotoxicity call is “inactive”.

With `C[C@H]1CN([C@@H](C)CO)C(=O)c2cc(NC(=O)Cc3ccccc3)ccc2O[C@@H]1CN(C)S(=O)(=O)c1cn(C)cn1`, the cytotoxicity call was “inactive”.

Regarding `C[C@@H]1CCCCO[C@@H](CN(C)Cc2ccc(C(F)(F)F)cc2)[C@H](C)CN([C@@H](C)CO)C(=O)c2cc(NC(=O)C3CCCCC3)ccc2O1`, the cytotoxicity call was “inactive”.

For `C[C@H](CO)N1C[C@H](C)[C@H](CN(C)C(=O)Nc2ccc(F)cc2)OCCCC[C@H](C)Oc2ccc(NC(=O)c3ccncc3)cc2C1=O`, the cytotoxicity call was “inactive”.

On to `CCS(=O)(=O)NCC[C@H]1CC[C@@H](NS(=O)(=O)c2ccccc2C)[C@H](CO)O1`, for which the cytotoxicity call was “inactive”.

Turning to `Cc1noc(C)c1NC(=O)N(C)C[C@@H]1Oc2ccc(NC(=O)Nc3ccc(C(F)(F)F)cc3)cc2CC(=O)N([C@H](C)CO)C[C@@H]1C`, the cytotoxicity call is “inactive”.

In the case of `C[C@@H]1CN([C@@H](C)CO)C(=O)c2cccc(NC(=O)c3nc4ccccc4s3)c2O[C@@H]1CN(C)Cc1ccc(C(=O)Nc2ccccc2N)cc1`, the cytotoxicity call was “active”.

For the compound `CN1CCN(C(=O)C[C@H]2CC[C@@H](NC(=O)c3ccc4c(c3)OCO4)[C@H](CO)O2)CC1`, the cytotoxicity call is “inactive”.

As to `COc1ccc([Si](C)(C)[C@H]2[C@H](CCO)O[C@@]3(C(=O)N(Cc4cccc(N5CCCCC5=O)c4)c4ccccc43)[C@@H]2C)cc1`, the cytotoxicity call is “inactive”.

`CCNC(=O)c1coc(C)n1`: the cytotoxicity call is “inactive”.

Regarding `COc1ccc([Si](C)(C)[C@H]2[C@H](CCO)O[C@@]3(C(=O)N(Cc4ccc(N5C(=O)COc6ccccc65)cc4)c4ccccc43)[C@@H]2C)cc1`, the cytotoxicity call is “active”.

As to `O=C(NCCCN1CCOCC1)[C@H]1[C@H](CO)[C@H]2Cn3c(cccc3=O)[C@@H]1N2C(=O)NC1CCCC1`, the cytotoxicity call is “inactive”.

Turning to `C[C@@H]1CN([C@H](C)CO)C(=O)c2cc(NC(=O)Nc3ccc(C(F)(F)F)cc3)ccc2O[C@@H](C)CCCCO[C@@H]1CN(C)S(=O)(=O)c1cccs1`, the cytotoxicity call was “inactive”.

As to `C[C@@H]1CCCCO[C@H](CN(C)C(=O)NC2CCCCC2)[C@@H](C)CN([C@H](C)CO)C(=O)c2cc(NC(=O)Cc3ccccc3)ccc2O1`, the cytotoxicity call was “inactive”.

As to `Cc1noc(C)c1NC(=O)Nc1ccc2c(c1)CC(=O)N([C@H](C)CO)C[C@@H](C)[C@H](CN(C)S(C)(=O)=O)O2`, the cytotoxicity call is “inactive”.

As to `COCC#Cc1ccc([C@@H]2[C@H](CO)N3C(=O)CN(C(=O)c4ccncc4)C[C@@H]23)cc1`, the cytotoxicity call is “inactive”.

Consider `COCCOC(=O)N1C(=O)[C@@]2(c3cc(C#CC4=CCCCC4)ccc31)[C@H](C(=O)N1CCc3cc(OC)c(OC)cc3C1)[C@H]1C(=O)O[C@H](c3ccccc3)[C@H](c3ccccc3)N1[C@@H]2c1ccccc1OCCO`, for which the cytotoxicity call is “active”.

Turning to `O=C1CN(c2ccccc2)C=NN1`, the cytotoxicity call is “inactive”.

With `O=C(O)C[C@@H]1C(=O)O[C@H]2[C@@H](OC(=O)c3cc(O)c(O)c(O)c3)[C@H](OC(=O)c3cc(O)c(O)c4c3[C@H]1[C@H](O)C(=O)O4)[C@H](OC(=O)c1cc(O)c(O)c(O)c1)O[C@@H]2COC(=O)c1cc(O)c(O)c(O)c1`, the cytotoxicity call is “active”.

On to `CC(=O)Oc1ccccc1C(=O)Nc1ccccc1`, for which the cytotoxicity call is “inactive”.

Consider `Cc1ccc2nc(Nc3ccccc3)nc(-c3ccccc3)c2c1`, for which the cytotoxicity call is “inactive”.

With `O=C(NCc1nc2ccccc2[nH]1)C1=C[C@H](c2ccc(C(F)(F)F)cc2)C[C@H](OCc2ccc(CO)cc2)O1`, the cytotoxicity call is “inactive”.

In the case of `C#CCN([C@H](/C=C/C1CC1)[C@@H](O)Cc1ccccc1)[C@@H](Cc1ccc(-n2cc(COc3ccccc3/C=C(C)/C=C/C(=O)NO)nn2)cc1)C(=O)OC`, the cytotoxicity call was “inactive”.

Turning to `CC(=O)c1ccc(S(=O)(=O)N2[C@@H]3CC[C@@H](C3)[C@H]2c2nc3cccc(OCc4ccc(F)cc4)c3[nH]2)cc1`, the cytotoxicity call is “inactive”.

`O=C(CN1CCOCC1)NCC[C@H]1CC[C@H](NC(=O)Nc2ccccc2)[C@@H](CO)O1`: the cytotoxicity call is “inactive”.

Turning to `C[C@H]1CCCCO[C@H](CN(C)S(C)(=O)=O)[C@@H](C)CN([C@@H](C)CO)C(=O)c2cc(NS(C)(=O)=O)ccc2O1`, the cytotoxicity call is “inactive”.

With `CC(C)NC(=O)N(C)C[C@H]1Oc2ccc(NC(=O)C3CCCCC3)cc2CC(=O)N([C@H](C)CO)C[C@H]1C`, the cytotoxicity call was “inactive”.

As for `C[C@@H]1CN([C@@H](C)CO)C(=O)Cc2cc(NS(=O)(=O)c3ccc(Cl)cc3)ccc2O[C@@H]1CN(C)C`, the cytotoxicity call is “inactive”.

For the compound `C[C@@H]1CN([C@@H](C)CO)C(=O)c2cc(NC(=O)Cc3ccccc3)ccc2O[C@@H](C)CCCCO[C@H]1CN(C)CC1CCCCC1`, the cytotoxicity call was “active”.

As for `C[C@H](CO)N1C[C@H](C)[C@H](CN(C)Cc2ccc(Oc3ccccc3)cc2)Oc2c(NC(=O)Nc3ccc4c(c3)OCO4)cccc2C1=O`, the cytotoxicity call is “active”.

In the case of `O=C(CCCCCNC(=O)OCCCCO[C@@H]1C[C@H](c2ccc(Br)cc2)C=C(C(=O)N2CCN(Cc3ccccc3)CC2)O1)NO`, the cytotoxicity call is “inactive”.
